Measurements from PubChem BioAssay (NCI).
This is part of a sample that, as a whole, favours compounds with a hit. Of some 83,000 tested, about 20% had one in any assay.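 How to read the values: 0–100, growth inhibition (40 = 60% inhibited); 0, no net growth; -100 to 0, cell death (-40 = 40% of starting cells died; -100 = all dead).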 Activity calls are given as the source filed them. Rule for the calls: active = growth percent below 10; inactive = the rest.

System: NCI-H460 lung
Assay: NCI-60 one-dose screen, 48 h (100 = growth as untreated, 0 = no growth, -100 = all killed)
Conditions: 10 µM unless noted

**Q.** With `COc1ccc(OC)c(N(CCN2C(=O)c3ccccc3C2=O)C(=O)CCl)c1` as the molecule, how does the growth read?
**A.** 90.3% (inactive)

**Q.** `O=C(NC1CCN(Cc2ccccc2)CC1)c1cc(C(=O)NC2CCN(Cc3ccccc3)CC2)cc(C(=O)NC2CCN(Cc3ccccc3)CC2)c1` was tested. Which growth did it give?
**A.** 91.8% (inactive)

**Q.** For `CCOC(=O)c1c(Cl)c2c(n1Cc1ccccc1)-c1oncc1CCC2`, which growth is on record?
**A.** 81% (inactive)

**Q.** For `O=C(/C=C/c1ccccn1)c1ccc(OCc2nnc(-c3ccc(Cl)cc3)o2)cc1`, which growth is on record?
**A.** 42.4% (inactive)

**Q.** How did the growth turn out when `CSc1nc2c(c(=O)n1C)N=C1c3ccccc3C(=O)C1C(c1ccccc1)N2` (centres undefined) was run?
**A.** 76.2% (inactive)

**Q.** With `CC/C=C\C[C@H](O)C/C=C1/C(=O)C=C[C@@H]1C/C=C\CCCC(=O)OCCS(=O)(=O)c1ccccc1` as the molecule, how does the growth read?
**A.** 42% (inactive)

**Q.** `Cc1cc(Nc2ccc(OCc3ccccc3)cc2)nc2cc(O)ccc12` was tested. Which growth did it give?
**A.** 47.2% (inactive)

**Q.** How did the growth turn out when `CSc1nc2c(c(=O)[nH]1)N=C1c3ccccc3C(=O)C1C(c1ccc(F)cc1)N2` (centres undefined) was run?
**A.** 51.7% (inactive)

**Q.** `CCOc1ccccc1CN1CCc2nc3cc(C(C)(C)C)[nH]n3c(=O)c2C1` was tested. Which growth did it give?
**A.** 107% (inactive)

**Q.** For `O=C(NC(=S)Nc1cccc(NC(=S)NC(=O)c2ccccc2)c1)c1ccccc1`, which growth is on record?
**A.** 46.4% (inactive)

**Q.** `CCOC(=O)c1c2c(n3cccc(Cl)c13)C(=O)c1ncccc1C2=O` was tested. Which growth did it give?
**A.** 10% (inactive)

**Q.** Which growth does the source give for `O=C(NN1C(=O)CSC1c1ccc(Cl)cc1)c1[nH]c2ccc(F)cc2c1-c1ccccc1` (centres undefined) here?
**A.** 5.13% (active)

**Q.** With `COc1ccc(-n2c(C(O)c3ccccc3)nn(CN3CCOCC3)c2=S)cc1` (centres undefined) as the molecule, how does the growth read?
**A.** 111% (inactive)

**Q.** `CCCC(=O)CC(C)=O.CCCC(=O)CC(C)=O.[Cu]` was tested. Which growth did it give?
**A.** 107% (inactive)

**Q.** How did the growth turn out when `COc1ccc(C2Nc3ncnc(N)c3N=C3c4ccccc4C(=O)C32)cc1` (centres undefined) was run?
**A.** 104% (inactive)

**Q.** How did the growth turn out when `Nc1nc(N)c2c(n1)NC1(C=C(O)c3ccccc31)C1=C(N2)c2ccccc2C1=O` (centres undefined) was run?
**A.** 105% (inactive)

**Q.** `CCOC(=O)c1cnc2ccc(Cl)cc2c1NCCCN(C)C` was tested. Which growth did it give?
**A.** 1.86% (active)

**Q.** With `CCCCCCc1cc2cc(-c3nc4ccccc4[nH]3)c(=Nc3ccccc3C)oc2cc1O` as the molecule, how does the growth read?
**A.** 44.8% (inactive)

**Q.** Which growth does the source give for `OC(c1ccccc1)c1nnc(SCc2ccccc2)n1Cc1ccccc1` (centres undefined) here?
**A.** 106% (inactive)

**Q.** For `CC(=O)O[C@@H]1/C=C/C(=O)N[C@@H](C)CCC/C=C/[C@@H]2CCC[C@H]21`, which growth is on record?
**A.** 107% (inactive)

**Q.** `COc1ccc(C2Nc3nc(OC)n(C)c(=O)c3N=C3c4ccccc4C(=O)C32)cc1` (centres undefined) was tested. Which growth did it give?
**A.** 97% (inactive)

**Q.** For `CN1CCN(c2nc(Nc3ccc(O)cc3)nc3ccccc23)CC1`, which growth is on record?
**A.** 13.9% (inactive)

**Q.** How did the growth turn out when `COc1ccc(/C=C2\SC(=Nc3ccccc3)NC2=O)cc1` was run?
**A.** -79.4% (active)

**Q.** Which growth does the source give for `CCOC(=O)c1cc2c(n1Cc1cc(OC)c(OC)c(OC)c1)-c1oncc1CCC2` here?
**A.** 5.74% (active)

**Q.** `Cn1c2c(c(=O)[nH]c1=O)NC1=C(C(=O)c3ccccc31)C1(C=C(O)c3ccccc31)N2` (centres undefined) was tested. Which growth did it give?
**A.** 111% (inactive)

**Q.** Which growth does the source give for `FC(F)(F)c1cccc(Nc2nc(-c3ccccc3)nc3ncccc23)c1` here?
**A.** 20.9% (inactive)

**Q.** `O=C(Nc1ccc(Cl)cc1)c1cc2ccccc2cc1OP(=O)(O)O` was tested. Which growth did it give?
**A.** 14.2% (inactive)

**Q.** `COC(=O)/C(=C\c1c(-c2ccccc2)[nH]c2ccccc12)S(C)(=O)=O` was tested. Which growth did it give?
**A.** 12.5% (inactive)

**Q.** Which growth does the source give for `Nc1ccc(C2c3ccccc3Oc3ccccc32)cc1` here?
**A.** 108% (inactive)

**Q.** Which growth does the source give for `N#CC(C#N)=Cc1c(-c2ccccc2)[nH]c2ccccc12` here?
**A.** 16.9% (inactive)

**Q.** `CCCCc1ccc(NS(=O)(=O)c2cc3c4c(c2)CCN4C(=O)CC3)cc1` was tested. Which growth did it give?
**A.** 4.33% (active)

**Q.** Which growth does the source give for `O=C(CSc1ncccc1C(=O)O)Nc1ccc(Oc2ccccc2)cc1` here?
**A.** 102% (inactive)

**Q.** How did the growth turn out when `N#C/C(=C\c1c(-c2ccccc2)[nH]c2ccccc12)C(=O)c1ccccc1` was run?
**A.** 18.9% (inactive)

**Q.** How did the growth turn out when `O=C1/C=C/[C@@H](O)[C@@H]2C[C@@H](O)C[C@H]2/C=C/CCCCO1` was run?
**A.** 7.12% (active)

**Q.** With `CCCC(c1nnnn1C1CCCCC1)N1CCN(C(=O)c2ccco2)CC1` (centres undefined) as the molecule, how does the growth read?
**A.** 40.6% (inactive)

**Q.** With `Nc1nc(Nc2cccc(F)c2)nc2ccccc12` as the molecule, how does the growth read?
**A.** 31.6% (inactive)

**Q.** With `CC(C)(C)c1ccc(C2CC(=O)C3=C(C2)Nc2ccccc2N(C(=O)c2ccccc2Cl)C3c2ccc(F)cc2)cc1` (centres undefined) as the molecule, how does the growth read?
**A.** -0.748% (active)

**Q.** For `O=CCCCC(O)C=O` (centres undefined), which growth is on record?
**A.** 101% (inactive)

**Q.** `CN(O)c1nc(N(C)O)nc(N2CCOCC2)n1` was tested. Which growth did it give?
**A.** 8.62% (active)
